In PubChem BioAssay (EPA / NIEHS) one finds outcome and AC50 data, which are given here for six molecules.

Inconclusive results are not listed. The source holds several records for some structures; these can differ, active in one and inactive in another. Active and inactive are the calls of the source. Rule for the calls, unless noted: active = hit-call score of the fitted dose curve at least 0.9, where 1 is the maximum; inactive = score below 0.9.

A short description of test [1]: ATG_NFI_CIS: Attagene CIS-FACTORIAL HepG2 Assay for human Nuclear Factor I (NFI) (AID 2282989). The following applies: HepG2 cis-regulatory reporter, NFI response element transcription; actives raise or lower the signal. Summed up: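 HepG2 cells transiently transfected with cis-element-driven multiplexed reporter transcription units, dosed for 24 h. Reporter mRNA quantified by RT-PCR, fluorescent labelling, HpaI digestion and capillary electrophoresis; bidirectional fit versus DMSO baseline.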

A short description of test [2]: ATG_NF_kB_CIS: Attagene CIS-FACTORIAL HepG2 Assay for human Nuclear Factor Kappa B (NF-kB) (AID 2282991). To be noted: HepG2 Attagene cis-factorial NF-kB reporter mRNA; actives raise or lower the signal. Summed up:
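Multiplexed cis-reporter assay in transiently transfected HepG2. 24 h treatment; RNA isolated, RT-PCR, labelled fragments resolved by CE. DMSO baseline.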

Test [3] is described as follows: ATG_NRF2_ARE_CIS: Attagene CIS-FACTORIAL HepG2 Assay for human Nuclear Factor Erythroid 2 Related Factor 2 (NFR2) response to Antioxidant Response Elements (ARE) (AID 2282992). The following applies: HepG2 Attagene ARE/NRF2 reporter, transcription factor activity; actives raise or lower the signal. Summed up:
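Endogenous transcription factor activity read out as reporter transcript levels (RT-PCR plus capillary electrophoresis, fluorescence) in transiently transfected HepG2 cells. Measured at 24 h after dosing; gain or loss of signal fitted versus DMSO.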

Test [4] is described as follows: ATG_Oct_MLP_CIS: Attagene CIS-FACTORIAL HepG2 Assay for human Octamer-Binding Transcription Factor (Oct) (AID 2282993). To be noted: HepG2 Attagene cis-factorial Oct reporter, mRNA; actives raise or lower the signal. Summed up:
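HepG2 cells transiently transfected with cis-promoter-driven multiplexed reporter transcription units, dosed for 24 h. Reporter mRNA quantified by RT-PCR, fluorescent labelling, HpaI digestion and capillary electrophoresis; bidirectional fits versus DMSO baseline.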

Test [5] addresses Cellular tumor antigen p53 (Homo sapiens) (UniProt P04637). Kind of test: ATG_p53_CIS: Attagene CIS-FACTORIAL HepG2 Assay for human p53 Transcription Factor (AID 2282994). The following applies: HepG2 p53 cis-element reporter, Attagene mRNA; actives raise or lower the signal. Summed up:
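Endogenous p53 activity read in transiently transfected HepG2 from a cis-element-driven reporter transcript after 24 h exposure. RNA reverse-transcribed, PCR-amplified, fluorescently labelled and sized by capillary electrophoresis; gain or loss fitted against DMSO baseline.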

Test [6] is described as follows: BSK_3C_TissueFactor: BioMAP Diversity Plus: 3C Assay for Tissue Factor Biomarker Activity (AID 2282997). The following applies: BioMAP 3C HUVEC, tissue factor biomarker readout; actives raise or lower the signal. Summed up: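 In this endothelial system, HUVEC are treated for 24 h and Tissue Factor is assessed by ELISA, normalised to DMSO.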
Test [7] is described as follows: BSK_3C_uPAR: BioMAP Diversity Plus: 3C Assay for Urokinase-type plasminogen activator receptor (uPAR) Biomarker Activity (AID 2282998). To be noted: BioMAP 3C HUVEC, uPAR biomarker ELISA; actives raise or lower the signal. Summed up: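 Human umbilical vein endothelial primary cells were exposed to test chemical for 24 h. Cell-surface uPAR was then quantified by ELISA, and responses were fitted bidirectionally against DMSO as negative control and baseline.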

Test [8] can be described thus: BSK_3C_VCAM1: BioMAP Diversity Plus: 3C Assay for Vascular cell adhesion molecule 1 (VCAM1) Biomarker Activity (AID 2282999). To be noted: BioMAP 3C HUVEC, VCAM1 ELISA, cytokine-stimulated; actives raise or lower the signal. Summed up:
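Activity fitted in both directions relative to DMSO, with ELISA measurement of the surface marker on primary HUVEC (3C) at 24 h post-treatment; parallel SRB staining (0.1% SRB, TCA-fixed, 560 nm) flagged overt cytotoxicity.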

Test [9] is described as follows: BSK_4H_Eotaxin3: BioMAP Diversity Plus: 4H Assay for Eotaxin 3 Biomarker Activity (AID 2283000).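 Note: CCL26 protein level quantified by ELISA in parallel with SRB cytotoxicity check.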 The following applies: primary human endothelial cells (HUVEC); actives raise or lower the signal. Summed up: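 ELISA quantitation of CCL26 (Eotaxin-3) protein from chemically dosed human vascular endothelial cells at 24 h; increases and decreases both scored relative to DMSO-treated baseline.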

In test [10] the target is human Peroxisome Proliferator-activated Receptor alpha (PPARa), PPARA (gene 5465) (UniProt Q07869). Kind of test: ATG_PPARa_TRANS: Attagene TRANS-FACTORIAL HepG2 Assay for human Peroxisome Proliferator-activated Receptor alpha (PPARa) (AID 2283001; active = hit-call score of the fitted dose curve at least 0.9, where 1 is the maximum;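 for AC50: potency for gain of reporter signal over DMSO so agonist or activator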). Summed up: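 Reporter transcripts quantified by RT-PCR plus capillary electrophoresis after 24 h treatment, fitted upward relative to DMSO. Cells: human HepG2 transiently carrying multiple GAL4-UAS reporter units driven by NR-Gal4 chimeras.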
Chain of human Peroxisome Proliferator-activated Receptor alpha (PPARa), PPARA (gene 5465) (Q07869 whole entry, looked up, the tested form may be a part): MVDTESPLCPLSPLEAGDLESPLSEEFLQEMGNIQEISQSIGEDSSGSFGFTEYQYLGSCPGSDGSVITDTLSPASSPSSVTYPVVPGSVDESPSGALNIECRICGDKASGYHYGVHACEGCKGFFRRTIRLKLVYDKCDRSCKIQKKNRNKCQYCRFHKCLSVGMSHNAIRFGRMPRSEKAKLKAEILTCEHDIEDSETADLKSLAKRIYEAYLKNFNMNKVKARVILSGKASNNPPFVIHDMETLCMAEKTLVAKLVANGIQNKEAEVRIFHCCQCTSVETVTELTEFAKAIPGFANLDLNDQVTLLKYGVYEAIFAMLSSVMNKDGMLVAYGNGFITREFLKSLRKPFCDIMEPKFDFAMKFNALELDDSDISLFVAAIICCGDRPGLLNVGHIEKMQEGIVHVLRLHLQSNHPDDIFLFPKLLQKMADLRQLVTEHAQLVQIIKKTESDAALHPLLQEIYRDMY

Read-out in test [11]: Intercellular Adhesion Molecule 1 (ICAM1), ICAM1 (gene 3383)
Kind of test: BSK_3C_ICAM1: BioMAP Diversity Plus: 3C Assay for Intercellular Adhesion Molecule 1 (ICAM1) Biomarker Activity (AID 2283003). To be noted: primary human endothelial cells (HUVEC); actives raise or lower the signal. Summed up:
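ELISA readout of ICAM1 in human umbilical vein endothelial cells in the 3C system, taken 24 h post-dose. Gain or loss of signal versus DMSO was fitted in both directions, with SRB total-protein staining run in parallel.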

In test [12] the target is human Retinoic Acid Receptor beta (RARb), RARB (gene 5915) (UniProt P10826). The experiment in a line: ATG_RARb_TRANS: Attagene TRANS-FACTORIAL HepG2 Assay for human Retinoic Acid Receptor beta (AID 2283004; active = hit-call score of the fitted dose curve at least 0.9, where 1 is the maximum). Summed up: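 Fluorescent capillary-electrophoresis detection of GAL4-UAS reporter mRNA defines the endpoint, with induction over DMSO-treated wells scored as activity. Transiently transfected human hepatoma HepG2 cells expressing exogenous NR–Gal4 proteins are exposed to test chemicals for 24 h.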
Chain of human Retinoic Acid Receptor beta (RARb), RARB (gene 5915) (P10826 whole entry, looked up, the tested form may be a part): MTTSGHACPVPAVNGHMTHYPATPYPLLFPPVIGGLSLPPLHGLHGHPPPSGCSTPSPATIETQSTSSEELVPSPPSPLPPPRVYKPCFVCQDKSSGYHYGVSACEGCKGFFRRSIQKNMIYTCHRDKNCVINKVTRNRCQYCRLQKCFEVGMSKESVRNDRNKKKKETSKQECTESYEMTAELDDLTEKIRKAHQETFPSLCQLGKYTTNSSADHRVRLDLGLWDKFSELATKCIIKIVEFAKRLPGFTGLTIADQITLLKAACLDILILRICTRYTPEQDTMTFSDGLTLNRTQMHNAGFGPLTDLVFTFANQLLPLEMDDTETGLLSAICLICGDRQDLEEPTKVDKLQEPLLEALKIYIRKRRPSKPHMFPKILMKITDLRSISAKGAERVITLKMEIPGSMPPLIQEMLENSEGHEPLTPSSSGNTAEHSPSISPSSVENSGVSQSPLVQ

The target of test [13] is Retinoic acid receptor alpha (Homo sapiens) (UniProt P10276). Kind of test: ATG_RARa_TRANS: Attagene TRANS-FACTORIAL HepG2 Assay for human Retinoic Acid Receptor alpha (RARa) (AID 2283005; active = hit-call score of the fitted dose curve at least 0.9, where 1 is the maximum). Summed up: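 Reporter transcripts, measured by RT-PCR with fluorescent labeling and capillary electrophoresis after 24 h dosing, reflect activity of an exogenous human RARa–GAL4 fusion in transiently transfected HepG2. Fitted for increase relative to DMSO.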
Chain of Retinoic acid receptor alpha (Homo sapiens) (P10276 whole entry, looked up, the tested form may be a part): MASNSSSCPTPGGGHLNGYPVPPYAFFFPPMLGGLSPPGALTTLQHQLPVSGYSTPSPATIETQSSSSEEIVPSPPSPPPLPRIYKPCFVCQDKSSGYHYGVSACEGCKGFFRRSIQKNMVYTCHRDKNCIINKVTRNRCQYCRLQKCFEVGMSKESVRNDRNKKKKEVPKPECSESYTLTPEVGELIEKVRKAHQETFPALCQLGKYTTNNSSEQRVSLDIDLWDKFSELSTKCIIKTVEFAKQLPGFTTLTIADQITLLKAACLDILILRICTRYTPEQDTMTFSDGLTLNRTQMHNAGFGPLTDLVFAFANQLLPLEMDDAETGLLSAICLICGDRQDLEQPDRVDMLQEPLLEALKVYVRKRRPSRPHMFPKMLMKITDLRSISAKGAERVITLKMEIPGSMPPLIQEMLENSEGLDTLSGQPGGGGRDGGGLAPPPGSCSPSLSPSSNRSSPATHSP

A short description of test [14]: BSK_3C_Proliferation: Cell Proliferation Assessment in the BioMAP Diversity Plus: 3C Assay (AID 2283006).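 For AC50: potency may reflect either rise or fall in cell number versus DMSO.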 The following applies: primary human endothelial cells (HUVEC). Summed up: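 Proliferation as total protein: sulforhodamine B (0.1%) stain of TCA-fixed subconfluent human umbilical vein endothelial cells, absorbance 560 nm, 48 h after dosing. Activity fitted in both directions against DMSO baseline.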

Test [15] deals with Nuclear receptor subfamily 1 group I member 2 (Homo sapiens) (UniProt O75469). Kind of test: ATG_PXR_TRANS: Attagene TRANS-FACTORIAL HepG2 Assay for human Pregnane X Receptor (PXR) (AID 2283008; active = hit-call score of the fitted dose curve at least 0.9, where 1 is the maximum). Summed up: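 Transactivation by exogenous PXR–GAL4 fusion measured as reporter transcript induction after 24 h compound treatment of transfected human HepG2 cells. Read-out via RT-PCR and capillary electrophoresis of labelled fragments, fitted upward relative to DMSO.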
Chain of Nuclear receptor subfamily 1 group I member 2 (Homo sapiens) (O75469 whole entry, looked up, the tested form may be a part): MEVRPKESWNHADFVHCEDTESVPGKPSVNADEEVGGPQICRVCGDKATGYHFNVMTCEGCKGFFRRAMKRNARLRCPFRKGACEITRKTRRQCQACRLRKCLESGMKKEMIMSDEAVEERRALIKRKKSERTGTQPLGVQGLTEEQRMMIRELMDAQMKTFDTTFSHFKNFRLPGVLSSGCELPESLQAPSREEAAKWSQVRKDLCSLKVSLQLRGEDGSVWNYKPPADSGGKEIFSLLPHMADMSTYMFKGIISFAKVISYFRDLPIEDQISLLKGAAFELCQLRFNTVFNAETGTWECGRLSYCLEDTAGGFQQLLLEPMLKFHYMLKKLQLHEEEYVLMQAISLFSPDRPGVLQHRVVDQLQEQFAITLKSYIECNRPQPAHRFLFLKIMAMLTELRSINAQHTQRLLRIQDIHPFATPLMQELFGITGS

In test [16] the target is human Retinoic Acid Receptor gamma (RARg), RARG (gene 5916) (UniProt P13631). The experiment in a line: ATG_RARg_TRANS: Attagene TRANS-FACTORIAL HepG2 Assay for human Retinoic Acid Receptor gamma (RARg) (AID 2283009; active = hit-call score of the fitted dose curve at least 0.9, where 1 is the maximum). Summed up: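 Transactivation of exogenous RARg-Gal4 fusion measured as reporter transcript induction after 24 h in transfected HepG2 cells. RNA reverse-transcribed, amplified, fluorescently labeled and resolved by capillary electrophoresis; increase relative to DMSO.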
Chain of human Retinoic Acid Receptor gamma (RARg), RARG (gene 5916) (P13631 whole entry, looked up, the tested form may be a part): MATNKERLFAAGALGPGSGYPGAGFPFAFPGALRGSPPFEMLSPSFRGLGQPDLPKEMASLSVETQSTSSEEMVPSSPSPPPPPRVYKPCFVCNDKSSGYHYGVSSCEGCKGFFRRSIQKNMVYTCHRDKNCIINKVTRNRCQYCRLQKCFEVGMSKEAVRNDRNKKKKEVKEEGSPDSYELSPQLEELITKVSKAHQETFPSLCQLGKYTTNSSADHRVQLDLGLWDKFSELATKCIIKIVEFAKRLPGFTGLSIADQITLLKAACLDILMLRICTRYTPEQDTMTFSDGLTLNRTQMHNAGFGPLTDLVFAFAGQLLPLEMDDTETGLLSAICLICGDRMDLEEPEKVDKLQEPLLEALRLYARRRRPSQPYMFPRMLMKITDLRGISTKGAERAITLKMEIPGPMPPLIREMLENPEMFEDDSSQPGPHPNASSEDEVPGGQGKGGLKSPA

Test [17] deals with Myc proto-oncogene protein (Homo sapiens) (UniProt P01106). Kind of test: ATG_Myc_CIS: Attagene CIS-FACTORIAL HepG2 Assay for human Myelocytomatosis (Myc) Proto-Oncogene Transcription Factor (AID 2282990). The following applies: HepG2, Attagene cis-reporter transcription factor activity; actives raise or lower the signal. Summed up:
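HepG2, transient MRTU transfection (cis promoters, endogenous TFs); 24 h dosing; TriZol RNA → oligo(dT) RT → PCR → 6-FAM primer extension → HpaI cut → CE. Bidirectional fit vs DMSO.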

Test [18] concerns the target human Peroxisome Proliferator-activated Receptor delta (PPARd), PPARD (gene 5467) (UniProt Q03181). Kind of test: ATG_PPARd_TRANS: Attagene TRANS-FACTORIAL HepG2 Assay for human Peroxisome Proliferator-activated Receptor delta (PPARd) (AID 2283002; active = hit-call score of the fitted dose curve at least 0.9, where 1 is the maximum). Summed up:
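Transient HepG2 transfection (multiple GAL4-UAS RTUs, chimeric receptor-Gal4); 24 h dosing; total RNA → oligo(dT) RT → PCR → 6-FAM primer extension → HpaI cut → CE. Positive direction vs DMSO.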

The target of test [19] is human RAR-related Orphan Receptor beta (RORb), RORB (gene 6096) (UniProt Q92753). The experiment in a line: ATG_RORb_TRANS: Attagene TRANS-FACTORIAL HepG2 Assay for human RAR-related Orphan Receptor beta (RORb) (AID 2283010; active = hit-call score of the fitted dose curve at least 0.9, where 1 is the maximum). Summed up:
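Read-out is reporter mRNA induction, quantified by RT-PCR with fluorescent capillary electrophoresis, 24 h post-dose in transiently transfected HepG2 expressing exogenous NR-Gal4 chimera. Activity fitted upward versus DMSO.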

Test [20] addresses Peroxisome proliferator-activated receptor gamma (Homo sapiens) (UniProt P37231). Kind of test: ATG_PPARg_TRANS: Attagene TRANS-FACTORIAL HepG2 Assay for human Peroxisome Proliferator-activated Receptor-gamma (PPARg) (AID 2283007; active = hit-call score of the fitted dose curve at least 0.9, where 1 is the maximum). Summed up: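 Human hepatoma HepG2, transient MRTU transfection, 24 h treatment. mRNA reporter signal by RT-PCR plus capillary electrophoresis, fluorescence detection; fitted for increase over DMSO negative control.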

Chain of Cellular tumor antigen p53 (Homo sapiens) (P04637 whole entry, looked up): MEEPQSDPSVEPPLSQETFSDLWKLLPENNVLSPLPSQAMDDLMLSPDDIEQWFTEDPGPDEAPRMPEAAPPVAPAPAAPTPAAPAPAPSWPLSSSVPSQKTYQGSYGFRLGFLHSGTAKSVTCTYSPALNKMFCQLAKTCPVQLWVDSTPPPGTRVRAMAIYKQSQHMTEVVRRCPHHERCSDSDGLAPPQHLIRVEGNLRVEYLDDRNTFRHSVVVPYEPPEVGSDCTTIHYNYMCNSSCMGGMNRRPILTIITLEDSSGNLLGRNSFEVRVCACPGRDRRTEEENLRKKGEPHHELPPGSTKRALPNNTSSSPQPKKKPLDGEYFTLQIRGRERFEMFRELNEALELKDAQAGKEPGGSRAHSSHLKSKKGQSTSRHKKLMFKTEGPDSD
Chain of human Peroxisome Proliferator-activated Receptor delta (PPARd), PPARD (gene 5467) (Q03181 whole entry, looked up, the tested form may be a part): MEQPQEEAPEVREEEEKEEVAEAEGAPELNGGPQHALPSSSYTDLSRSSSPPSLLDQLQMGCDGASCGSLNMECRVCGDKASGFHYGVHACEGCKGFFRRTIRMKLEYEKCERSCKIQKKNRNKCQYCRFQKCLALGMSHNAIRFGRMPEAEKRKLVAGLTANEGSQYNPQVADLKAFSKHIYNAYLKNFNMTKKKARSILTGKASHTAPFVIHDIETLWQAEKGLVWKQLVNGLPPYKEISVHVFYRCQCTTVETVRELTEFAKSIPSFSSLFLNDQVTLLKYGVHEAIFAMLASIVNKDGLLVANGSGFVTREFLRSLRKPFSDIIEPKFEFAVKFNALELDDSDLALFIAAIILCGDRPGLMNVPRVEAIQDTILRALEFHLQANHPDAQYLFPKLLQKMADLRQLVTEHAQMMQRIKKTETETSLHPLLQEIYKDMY
Chain of Peroxisome proliferator-activated receptor gamma (Homo sapiens) (P37231 whole entry, looked up): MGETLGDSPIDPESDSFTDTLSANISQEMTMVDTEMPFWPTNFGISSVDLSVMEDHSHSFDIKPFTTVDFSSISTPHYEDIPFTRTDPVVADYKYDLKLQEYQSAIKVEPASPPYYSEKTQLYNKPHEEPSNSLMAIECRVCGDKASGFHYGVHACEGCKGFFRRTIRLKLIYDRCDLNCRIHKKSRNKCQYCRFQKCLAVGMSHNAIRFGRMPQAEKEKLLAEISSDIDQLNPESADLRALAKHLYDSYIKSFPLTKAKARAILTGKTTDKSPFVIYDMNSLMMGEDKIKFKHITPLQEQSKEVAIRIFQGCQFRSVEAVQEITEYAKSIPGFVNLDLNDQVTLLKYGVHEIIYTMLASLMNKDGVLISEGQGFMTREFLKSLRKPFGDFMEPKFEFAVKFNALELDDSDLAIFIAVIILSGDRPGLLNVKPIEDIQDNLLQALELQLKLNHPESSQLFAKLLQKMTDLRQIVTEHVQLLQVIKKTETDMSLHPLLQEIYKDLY
Chain of Myc proto-oncogene protein (Homo sapiens) (P01106 whole entry, looked up): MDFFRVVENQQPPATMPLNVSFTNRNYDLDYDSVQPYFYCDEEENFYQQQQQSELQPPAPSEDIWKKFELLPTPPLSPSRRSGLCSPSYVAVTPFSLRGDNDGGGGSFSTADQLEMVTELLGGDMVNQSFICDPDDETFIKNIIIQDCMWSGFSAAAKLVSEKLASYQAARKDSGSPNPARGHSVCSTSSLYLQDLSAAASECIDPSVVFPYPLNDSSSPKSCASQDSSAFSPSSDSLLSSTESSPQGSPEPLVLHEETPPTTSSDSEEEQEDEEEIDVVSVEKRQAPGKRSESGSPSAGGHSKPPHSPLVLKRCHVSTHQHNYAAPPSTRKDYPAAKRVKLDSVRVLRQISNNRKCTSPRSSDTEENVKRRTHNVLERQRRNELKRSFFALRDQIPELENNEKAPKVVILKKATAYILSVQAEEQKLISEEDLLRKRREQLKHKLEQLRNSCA
Chain of human RAR-related Orphan Receptor beta (RORb), RORB (gene 6096) (Q92753 whole entry, looked up, the tested form may be a part): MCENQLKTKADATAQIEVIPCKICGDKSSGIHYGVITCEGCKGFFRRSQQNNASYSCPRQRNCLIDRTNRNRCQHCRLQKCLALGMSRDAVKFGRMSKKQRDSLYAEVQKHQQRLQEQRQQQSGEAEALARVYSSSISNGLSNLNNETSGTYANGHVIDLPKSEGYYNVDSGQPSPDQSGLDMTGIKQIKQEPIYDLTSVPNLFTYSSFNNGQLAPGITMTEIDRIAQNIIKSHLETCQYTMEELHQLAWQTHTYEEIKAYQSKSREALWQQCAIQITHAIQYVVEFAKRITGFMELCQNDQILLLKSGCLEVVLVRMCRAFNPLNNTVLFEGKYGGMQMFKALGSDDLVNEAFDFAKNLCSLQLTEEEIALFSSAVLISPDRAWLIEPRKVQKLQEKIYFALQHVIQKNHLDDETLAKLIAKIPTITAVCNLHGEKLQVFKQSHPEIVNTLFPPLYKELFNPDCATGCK

For `COc1cc(OC)nc(NC(=O)NS(=O)(=O)c2cc(NC=O)ccc2C(=O)N(C)C)n1`, the result in [1], in test [2], in test [3], in [4], in [5] and in [6] was inactive. The outcome in test [7], in test [8], in test [9], in [10], in test [11] and in test [12] was inactive. The result in [13], in test [14], in test [15] and in test [16] was inactive.

With `O=[N+]([O-])c1c(Cl)c(Cl)c(Cl)c(Cl)c1Cl`, the call in test [1], in test [17], in test [4], in test [5], in test [6] and in test [7] was inactive. Moreover, the outcome in test [9], in test [18], in test [11], in [12], in test [13] and in [15] was inactive. Further, the outcome in test [16] and in test [19] was inactive. Further, the AC50 in test [2] was 13.8 µM (active); in test [3], 4.17 µM (active); in test [8] it was 21.4 µM (active); in [14], 30.1 µM (active).

Consider `CC(C)(C)C(O)C(Oc1ccc(Cl)cc1)n1cncn1` (stereo not drawn), for which the molecule was classed as inactive in test [1], in test [17], in [2], in test [3], in test [4] and in test [5]. In addition, the outcome in test [6], in test [7], in test [8], in [9], in test [10] and in [11] was inactive. Besides, the molecule was called inactive in test [12], in [13], in test [14], in test [20], in test [15] and in [16]. For the same molecule, in test [19], the molecule was classed as inactive. The figures for the AC50 in test [3], in test [4] and in test [15] were 4.01 µM (active), 2.07 µM (active) and 434 nM (active) [middle of 5 runs], respectively.

Consider `O=C(O)C(F)(F)C(F)(F)C(F)(F)C(F)(F)C(F)(F)C(F)(F)C(F)(F)F`, for which the call in [1], in test [2], in test [4], in test [5], in test [6] and in test [7] was inactive. Also, the result in test [8], in test [9], in [18], in test [11], in [14] and in [15] was inactive. In test [19], the call was inactive. For the same molecule, the results for the AC50 in test [3], in test [7] and in [10] were 84.7 µM (active) [middle of 4 runs], 1.51 µM (active) and 22.8 µM (active) [middle of 4 runs], respectively.

In the case of `Cc1cc(C)nc(NC(=O)NS(=O)(=O)c2ccccc2C(=O)OC2COC2)n1`, the outcome in test [1], in [17], in test [2], in test [3], in [5] and in [6] was inactive. The result in test [7], in [8], in [9], in test [11], in test [12] and in [14] was inactive. For the same molecule, the outcome in [15], in test [16] and in test [19] was inactive. Also, the AC50 in test [4] is 50 µM (active).

With `CC1(C)C(C=C(Cl)Cl)C1C(=O)OC(C#N)c1ccc(F)c(Oc2ccccc2)c1` (stereo not drawn), the molecule was classed as inactive in [1], in test [17], in [2], in test [5], in test [6] and in [7]. Besides, the result in [8], in test [9], in test [11], in [12] and in [13] was inactive. For the same molecule, the AC50 was 7.81 µM (active) in [3], 2.22 µM (active) in test [4], 10.2 µM (active) in test [14] and 21.6 µM (active) in test [15].
